# In paper PMC4552634, “A New Set of Chemical Starting Points with Plasmodium falciparum Transmission-Blocking Potential for Antimalarial Drug Discovery” (PLoS ONE, 2015):
# About 3,200 (25%) of roughly 13,000 compounds showed an effect of 50% or more. The list shows a part of the results.
# System: P. falciparum stage V gametocytes
# Parameters: BacTiter-Glo ATP luminescence viability of purified stage V gametocytes in 384-well plates, per cent inhibition versus DMSO
# Conditions: 48 h, 5 µM; inhibitor
row,SMILES,% Inhibition
1,Cc1cc(NCCC(=O)NCCOc2ccccc2)nc(NCCOc2ccccc2)n1 [TCMDC-134877],53.53%
2,CN(Cc1cc(C(F)(F)F)cc(C(F)(F)F)c1)C(=O)C(Cc1ccc(F)cc1)C1CCCNC1 (stereo not drawn) [TCMDC-138909],92.9%
3,COc1ccc(S(=O)(=O)NC2CCN(c3ccnc4cc(Cl)ccc34)C2)cc1 (stereo not drawn) [TCMDC-133649],9.561%
4,CCCCNc1nccc2ccc(-c3ccncc3)cc12 [TCMDC-136490],-10.89%
5,COc1cc2nc(NCCc3ccccc3)nc(NCc3ccc(C#N)cc3)c2cc1OC [TCMDC-135300],97.53%
6,OCC1CCCCN1Cc1cccc(-c2cccc(-c3nc4ccccc4[nH]3)c2)c1 (stereo not drawn) [TCMDC-133835],-3.731%
7,CCN(CCCN1CCCCC1)c1cc(C)nc(Nc2ccc(C)c(C)c2)n1 [TCMDC-132440],22.96%
8,COc1ccc(CN2CCCC(C(=O)c3ccc(C(F)(F)F)cc3)C2)c(O)c1 (stereo not shown) [TCMDC-124631],43.69%
9,CCS(=O)(=O)Nc1ccc2[nH]cc(C3CCN(CCC4CCN(C(=O)/C=C/c5ccc(Cl)c(Cl)c5)CC4)CC3)c2c1 [TCMDC-139930],78.45%
10,Cc1cc(NCCC(=O)Nc2ccccc2)nc(NCC2CCCCC2)n1 [TCMDC-134926],-30.27%
11,Cl.O=C(Oc1ccc(C2CNCCc3c2cc(OC(=O)c2ccc(O)cc2)c(OC(=O)c2ccc(O)cc2)c3Cl)cc1)c1ccc(O)cc1 (stereo not drawn) [TCMDC-141978],49.99%
12,CC(=O)Nc1cc(C(=O)Nc2cccc(-c3cccc(-c4nc5c(C)cccc5[nH]4)c3)c2)ccc1C [TCMDC-137040],72.59%
13,CN1CCC(NCc2cccc(-c3ccc(S(=O)(=O)NCCc4ccccn4)c(F)c3)c2)CC1 [TCMDC-132220],17%
14,Cc1cc(C(=O)Nc2nc(-c3ccccn3)nc3ccsc23)no1 [TCMDC-135243],58.63%
15,CC(C)(C)c1nn(-c2ccccc2)c2[nH]c(=O)c(CNC3CCCC3)cc12 [TCMDC-136483],5.874%
16,O=C(c1cccs1)N1N=C(c2cccs2)CC1c1cccc([N+](=O)[O-])c1 (stereo not drawn) [TCMDC-123688],10.72%
17,O=C(Nc1ccc(Cl)cc1)Nc1ccc(-c2cccc(-c3nc4ccc(F)cc4[nH]3)c2)cc1 [TCMDC-133186],-8.569%
18,O=C(/C=C/c1ccc(Cl)cc1)NCCCCCN1CCCC(C(=O)Nc2cccc(Cl)c2)C1 (stereo not drawn) [TCMDC-136121],90.21%
19,O=C(NCc1ccc2c(c1)OCO2)c1nn(CCN2CCC(N3CCCC3)CC2)cc1-c1ccc(Cl)c(Cl)c1 [TCMDC-141908],-16.74%
20,CC(C)CN1C(=O)C(c2ccc(F)c(F)c2)=C(O)C1c1ccccc1 (stereo not shown) [TCMDC-141919],11.18%
21,CS(=O)(=O)c1ccc(-c2nc(NCC3CCCCC3)cc(C(F)(F)F)n2)cc1 [TCMDC-138597],3.227%
22,CC(=O)Nc1nc(C(=O)Nc2cccc(-c3ccc(-c4nc5cccc(C)c5[nH]4)s3)c2)cs1 [TCMDC-137132],-23.79%

row,SMILES,% Inhibition
1,CCc1cn(C)c2c(N3CCCC3=O)cc(C(=O)N[C@@H](Cc3ccccc3)[C@H](O)CNC(C)(C)c3cccc(OC)c3)cc12 [TCMDC-135196],90.21%
2,Cc1cccc2nc(-c3cccc(-c4ccc(C(=O)NCc5ccccc5S(C)(=O)=O)cc4)c3)[nH]c12 [TCMDC-132505],5.091%
3,CCCCCN1CCCCC(NS(=O)(=O)c2ccc(C(=O)Nc3ccc(C(F)(F)F)cc3)cc2)C1 (stereo not drawn) [TCMDC-133681],-39.58%
4,Cc1cc2c(cc1C(F)(F)F)N(C(=O)Nc1cc(OCCN(C)C)cc(C(F)(F)F)c1)CC2 [TCMDC-139873],27.41%
5,Cc1cccc(Cl)c1Nc1nnc(-c2cccc(C(=O)NC[C@@H]3CC[C@H]4C[C@@H]3C4(C)C)c2)o1 [TCMDC-135040],-14.01%
6,Cc1noc(-c2ccccc2)c1NC(=O)NC1CCN(CCCCCNC(=O)/C=C/c2ccc(Cl)c(Cl)c2)CC1 [TCMDC-135890],-22.75%
7,COCC(=O)N(Cc1ccccc1-c1cccc(CNCc2ccc3c(c2)OCO3)c1)C1CCN(Cc2ccccc2)CC1 [TCMDC-140535],7.259%
8,CC(Nc1ccc2c(c1)CCC2)C(=O)Nc1cc(C(F)(F)F)ccc1N1CCOCC1 (stereo not drawn) [TCMDC-124858],33.49%
9,O=C(N[C@@H](CC1CCCCC1)C(=O)NCc1cccc(C(F)(F)F)c1)c1ccc(O)c(-c2ccc(Cl)c(Cl)c2)c1 [TCMDC-140836],10.47%
10,CC(C)(C)OC(=O)/C=C(\C(=O)OCc1ccc([N+](=O)[O-])cc1)c1csc(NC(c2ccccc2)(c2ccccc2)c2ccccc2)n1 [TCMDC-131971],65.48%
11,Fc1cc(Cl)ccc1Nc1ccnc2cc(-c3ccc(CN4CCCCC4)o3)ccc12 [TCMDC-138396],9.087%
12,CNC(=O)c1cnc(Nc2ccc(OCC(O)CN(C)C)cc2)nc1Nc1cccc(Br)c1 (stereo not shown) [TCMDC-141388],25.03%
13,CN(C)CCC1CCN(CCS(=O)(=O)c2cccc(Nc3ccc(-c4ccsc4)cn3)c2)CC1 [TCMDC-134377],15.01%
14,CO/C(=C\C=C\c1cc2cc(Cl)c(Cl)cc2[nH]1)C(=O)NCCCN(C)CCN(C)c1ccccc1 [TCMDC-139497],-12.25%
15,O=C(NCc1ccc(Cl)c(Cl)c1)c1ccc(C2CCCN(Cc3ccc4nc[nH]c4c3)C2)cc1 (stereo not shown) [TCMDC-133068],0.7535%
16,Cc1noc(C)c1-c1cccc(CNCc2cccc(-c3csc(-c4nc5ccccc5[nH]4)c3)c2)c1 [TCMDC-133047],-19.47%
17,NC(Cc1ccc(Cl)cc1)=NCCN1CCCCCC1 [TCMDC-137727],39.5%
18,O=C(Nc1ccc(C(F)(F)F)cc1)c1ccc(S(=O)(=O)NC2CCN(Cc3ccccc3)C2)cc1 (stereo not shown) [TCMDC-133675],7.046%
19,CN1CCC(NCc2ccc(-c3cccc(S(=O)(=O)NCc4ccccc4)c3)cc2)CC1 [TCMDC-132238],104.8%
20,Cc1cccc2nc(-c3cccc(-c4cccc(CNCC5CCCO5)c4)c3)[nH]c12.O=C(O)C(F)(F)F (stereo not shown) [TCMDC-133104],76.66%
21,c1cc(CNC2Cc3ccccc3C2)cc(-c2cnc(N3CCNCC3)nc2)c1 [TCMDC-133140],110.7%
22,N#Cc1ccc(N2CCN(C(=O)c3cccc(-c4noc(C(F)(F)F)n4)c3)CC2)nc1 [TCMDC-132424],8.571%

row,SMILES,% Inhibition
1,CCc1ccc(NC(=O)C=NNC(=N)N)cc1 [TCMDC-137521],-23.47%
2,OCC1CCN(Cc2cccc(C#Cc3cc4ncnc(Nc5ccc(OCc6cccc(F)c6)c(Cl)c5)c4s3)n2)CC1 [TCMDC-138841],11.44%
3,Cc1cccc2nc(-c3ccc(-c4ccc(CN5CCN(c6ccncc6)CC5)cc4)s3)[nH]c12.O=C(O)C(F)(F)F [TCMDC-132912],36.62%
4,Cc1cc(CN2CC[C@H](NC(=O)c3ccc(Cl)c(Cl)c3)C2)ccc1OC1CCN(Cc2ccccc2)CC1 [TCMDC-140282],-33.37%
5,CC(C)c1cccc(C(NC(=O)[C@H]2Cc3ccccc3CN2C(=O)c2cccc(N3CCOCC3)c2)C2CCCC2)c1 (stereo partly drawn) [TCMDC-138264],2.743%
6,CN(CCCN(C)c1cc(NC(=O)c2ccc(F)cc2)ccn1)Cc1cccc(F)c1 [TCMDC-135041],-7.091%
7,CCC[C@@H](C(=O)NCCc1cccc(OC)c1)N1C(=O)c2c(ccc(OC)c2OC)C1C(=O)Nc1c(C)cccc1C (stereo partly drawn) [TCMDC-141135],18.96%
8,OC(CNc1ccnc(Nc2ccccc2)n1)c1ccc(C(F)(F)F)cc1 (stereo not shown) [TCMDC-136598],-1.002%
9,CCCc1c(C(=O)OCC)c2cc(O)ccc2n1-c1ccc(OC)cc1 [TCMDC-125126],-66.75%
10,Cc1cc(CN2CC[C@H](NC(=O)c3ccc(Cl)c(Cl)c3)C2)ccc1OCCN1CCNCC1 [TCMDC-140280],58.57%
11,O=C(/C=C/c1cccc(Cl)c1)NCCCCCN1CCC(c2c[nH]c3ccccc23)CC1 [TCMDC-139211],97.27%
12,c1ccc(CNCCn2c(-c3ccc4c(c3)CCO4)nc3c(N4CCCC4)cccc32)cc1 [TCMDC-134289],92.48%
13,CC=CCON1C(N)=NC(N)=NC1(C)C [TCMDC-131381],17.92%
14,O=C(/C=C/c1ccc(Cl)c(Cl)c1)NC1CCC(CN2CCC(c3nc4ccccc4s3)CC2)CC1 (stereo not shown) [TCMDC-140215],29.32%
15,NC1=NC(c2ccccc2)(c2ccccn2)C(=O)N1CCCc1ccccc1 (stereo not shown) [TCMDC-136603],9.29%
16,O=C(NCCN1CCCCC1)N1CCCN(c2ncnc3cc(-c4ccccc4)sc23)CC1 [TCMDC-134392],3.881%
17,Cc1ccc2nc(C)cc(N/N=C/c3ccc([N+](=O)[O-])o3)c2c1 [TCMDC-142035],56.06%
18,CC(=O)N(C)c1cccc(C(=O)Nc2ccc(-c3cccc(-c4nc5c(C)cccc5[nH]4)c3)cc2)c1 [TCMDC-137072],-29.92%
19,Nc1nc2c(ncn2OC[C@H]2COP(=O)(O)CO2)c(=O)[nH]1 [TCMDC-131638],1.746%
20,CCOC(=O)NC1=NC(C)(C)N(OCCCOc2cc(Cl)c(Cl)cc2Cl)C(N)=N1 [TCMDC-131741],-6.814%
